Measured values taken from the supplement of paper PMC10849652.
Targets with a hit are over-represented here; the source holds about 7,900 in all. About 0.6% of all pairs of compound and target were hits. A number with no mark means an inactive call.

How the values were obtained:
Assay in all cases: log2 fold change, soluble protein after heating vs DMSO (PISA); higher = thermal stabilisation; K562 cells, 10 uM, 30 min; active = over 0.2 and 3.5 SD of the protein, either way, in both replicates (recomputed)
bafetinib = compound: Cc1ccc(NC(=O)c2ccc(CN3CC[C@H](N(C)C)C3)c(C(F)(F)F)c2)cc1Nc1nccc(-c2cncnc2)n1 [bafetinib]
Procedure, shortened: (§1)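 Quantification of soluble protein used TMTpro 16plex LC-MS/MS, with channel sums equalised. Samples were the supernatant after 21,000xg for 90 min of pooled aliquots from K562 cells (2×10^6 cells/mL) treated with 10 μM compound for 30 min, heated for 3 min over 48°C-58°C, and extracted in PBS with 0.5% NP-40 at 4°C. Values, from duplicates, describe thermal stability against control samples on a log2 fold-change scale.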

[1] = compound: Cc1cccc(CC(=O)N2CCc3c2ccc(-c2cn(C)c4ncnc(N)c24)c3F)n1
Procedure, shortened: as §1

nilotinib = compound: Cc1cn(-c2cc(NC(=O)c3ccc(C)c(Nc4nccc(-c5cccnc5)n4)c3)cc(C(F)(F)F)c2)cn1 [nilotinib]
Procedure, shortened: as §1

[2] = compound: Cc1nc(Nc2n[nH]c3c2CN(C(=O)N[C@H](CN(C)C)c2ccccc2)C3(C)C)c2sccc2n1
Procedure, shortened: as §1

dasatinib = compound: Cc1nc(Nc2ncc(C(=O)Nc3c(C)cccc3Cl)s2)cc(N2CCN(CCO)CC2)n1 [dasatinib]
Procedure, shortened: as §1

[3] = compound: Cc1ncc(-c2ccnc(Nc3ccc(S(C)(=O)=O)cc3)n2)n1C(C)C
Procedure, shortened: as §1

[4] = compound: Cn1cc(-c2ccc3c(c2)CCN3C(=O)Cc2cccc(C(F)(F)F)c2)c2c(N)ncnc21
Procedure, shortened: as §1

[5] = compound: Cn1cc(-c2ccc3nnc(C(F)(F)c4ccc5ncccc5c4)n3n2)cn1
Procedure, shortened: as §1

tipifarnib = compound: Cn1cncc1[C@@](N)(c1ccc(Cl)cc1)c1ccc2c(c1)c(-c1cccc(Cl)c1)cc(=O)n2C [tipifarnib]
Procedure, shortened: as §1

mubritinib = compound: FC(F)(F)c1ccc(/C=C/c2nc(COc3ccc(CCCCn4ccnn4)cc3)co2)cc1 [mubritinib]
Procedure, shortened: as §1

[6] = compound: NC(=O)Nc1cc(-c2cccc(F)c2)sc1C(=O)N[C@H]1CCCNC1
Procedure, shortened: as §1

[7] = compound: NC(=O)c1cnc(N[C@@H]2CCCC[C@@H]2N)nc1Nc1cccc(-n2nccn2)c1
Procedure, shortened: as §1

[8] = compound: NC1(c2ccc(-c3nc4ccn5c(=O)[nH]nc5c4cc3-c3ccccc3)cc2)CCC1
Procedure, shortened: as §1

[9] = compound: NCC(=O)Nc1ccc(-n2nc(C(F)(F)F)cc2-c2ccc3c(ccc4ccccc43)c2)cc1
Procedure, shortened: as §1

entinostat = compound: Nc1ccccc1NC(=O)c1ccc(CNC(=O)OCc2cccnc2)cc1 [entinostat]
Procedure, shortened: as §1

vorinostat = compound: O=C(CCCCCCC(=O)Nc1ccccc1)NO [vorinostat]
Procedure, shortened: as §1

citarinostat = compound: O=C(CCCCCCNC(=O)c1cnc(N(c2ccccc2)c2ccccc2Cl)nc1)NO [citarinostat]
Procedure, shortened: as §1

silmitasertib = compound: O=C(O)c1ccc2c(c1)nc(Nc1cccc(Cl)c1)c1ccncc12 [silmitasertib]
Procedure, shortened: as §1

[10] = compound: O=C1NC(=O)C(c2cnc3ccccn23)=C1c1cn2c3c(cc(F)cc13)CN(C(=O)N1CCCCC1)CC2
Procedure, shortened: as §1

[11] = compound: c1cc(OCCN2CCCCC2)cc(-c2n[nH]c3ccc(-c4nnc[nH]4)cc23)c1
Procedure, shortened: as §1

Sequence of UniProt Q8WUX2 (Q8WUX2 whole entry, looked up): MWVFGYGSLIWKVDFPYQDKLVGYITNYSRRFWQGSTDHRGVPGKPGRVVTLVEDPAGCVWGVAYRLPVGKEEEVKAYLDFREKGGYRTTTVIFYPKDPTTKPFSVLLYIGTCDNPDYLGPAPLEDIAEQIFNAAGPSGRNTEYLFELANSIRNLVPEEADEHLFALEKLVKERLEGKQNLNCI
Sequence of UniProt Q13111 (Q13111 whole entry, looked up): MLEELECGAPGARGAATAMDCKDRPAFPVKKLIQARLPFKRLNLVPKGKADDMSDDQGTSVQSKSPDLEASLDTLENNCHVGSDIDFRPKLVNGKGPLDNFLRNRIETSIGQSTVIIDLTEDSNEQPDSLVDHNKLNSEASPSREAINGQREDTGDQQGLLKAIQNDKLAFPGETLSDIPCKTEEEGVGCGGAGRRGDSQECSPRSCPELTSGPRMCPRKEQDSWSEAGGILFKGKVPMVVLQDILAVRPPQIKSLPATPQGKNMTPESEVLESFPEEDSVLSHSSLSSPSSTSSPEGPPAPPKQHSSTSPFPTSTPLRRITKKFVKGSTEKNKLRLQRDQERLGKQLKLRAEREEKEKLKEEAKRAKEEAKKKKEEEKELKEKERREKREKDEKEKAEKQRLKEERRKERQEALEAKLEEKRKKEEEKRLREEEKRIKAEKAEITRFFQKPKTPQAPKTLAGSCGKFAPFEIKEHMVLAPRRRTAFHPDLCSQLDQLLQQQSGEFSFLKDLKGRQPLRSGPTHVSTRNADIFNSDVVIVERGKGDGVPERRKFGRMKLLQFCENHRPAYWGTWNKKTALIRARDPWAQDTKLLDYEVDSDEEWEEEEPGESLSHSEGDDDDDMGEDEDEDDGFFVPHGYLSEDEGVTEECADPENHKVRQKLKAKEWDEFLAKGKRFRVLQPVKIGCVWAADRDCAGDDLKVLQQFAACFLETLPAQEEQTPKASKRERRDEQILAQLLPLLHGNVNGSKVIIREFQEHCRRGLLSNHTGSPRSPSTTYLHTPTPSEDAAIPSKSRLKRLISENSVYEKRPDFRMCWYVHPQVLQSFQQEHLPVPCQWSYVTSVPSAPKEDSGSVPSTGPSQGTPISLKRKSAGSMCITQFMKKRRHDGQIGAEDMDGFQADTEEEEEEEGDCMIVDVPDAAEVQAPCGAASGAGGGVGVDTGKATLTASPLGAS
Sequence of UniProt O75208 (O75208 whole entry, looked up): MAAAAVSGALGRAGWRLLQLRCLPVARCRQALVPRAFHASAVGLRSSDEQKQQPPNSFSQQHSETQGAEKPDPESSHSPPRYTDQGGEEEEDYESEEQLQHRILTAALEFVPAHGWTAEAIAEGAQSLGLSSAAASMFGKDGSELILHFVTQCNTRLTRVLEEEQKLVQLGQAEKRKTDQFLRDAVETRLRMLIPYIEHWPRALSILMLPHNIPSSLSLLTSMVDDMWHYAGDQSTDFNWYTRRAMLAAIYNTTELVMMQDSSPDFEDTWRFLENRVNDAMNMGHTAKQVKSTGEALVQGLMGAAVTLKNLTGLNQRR
Sequence of UniProt O75122 (O75122 whole entry, looked up): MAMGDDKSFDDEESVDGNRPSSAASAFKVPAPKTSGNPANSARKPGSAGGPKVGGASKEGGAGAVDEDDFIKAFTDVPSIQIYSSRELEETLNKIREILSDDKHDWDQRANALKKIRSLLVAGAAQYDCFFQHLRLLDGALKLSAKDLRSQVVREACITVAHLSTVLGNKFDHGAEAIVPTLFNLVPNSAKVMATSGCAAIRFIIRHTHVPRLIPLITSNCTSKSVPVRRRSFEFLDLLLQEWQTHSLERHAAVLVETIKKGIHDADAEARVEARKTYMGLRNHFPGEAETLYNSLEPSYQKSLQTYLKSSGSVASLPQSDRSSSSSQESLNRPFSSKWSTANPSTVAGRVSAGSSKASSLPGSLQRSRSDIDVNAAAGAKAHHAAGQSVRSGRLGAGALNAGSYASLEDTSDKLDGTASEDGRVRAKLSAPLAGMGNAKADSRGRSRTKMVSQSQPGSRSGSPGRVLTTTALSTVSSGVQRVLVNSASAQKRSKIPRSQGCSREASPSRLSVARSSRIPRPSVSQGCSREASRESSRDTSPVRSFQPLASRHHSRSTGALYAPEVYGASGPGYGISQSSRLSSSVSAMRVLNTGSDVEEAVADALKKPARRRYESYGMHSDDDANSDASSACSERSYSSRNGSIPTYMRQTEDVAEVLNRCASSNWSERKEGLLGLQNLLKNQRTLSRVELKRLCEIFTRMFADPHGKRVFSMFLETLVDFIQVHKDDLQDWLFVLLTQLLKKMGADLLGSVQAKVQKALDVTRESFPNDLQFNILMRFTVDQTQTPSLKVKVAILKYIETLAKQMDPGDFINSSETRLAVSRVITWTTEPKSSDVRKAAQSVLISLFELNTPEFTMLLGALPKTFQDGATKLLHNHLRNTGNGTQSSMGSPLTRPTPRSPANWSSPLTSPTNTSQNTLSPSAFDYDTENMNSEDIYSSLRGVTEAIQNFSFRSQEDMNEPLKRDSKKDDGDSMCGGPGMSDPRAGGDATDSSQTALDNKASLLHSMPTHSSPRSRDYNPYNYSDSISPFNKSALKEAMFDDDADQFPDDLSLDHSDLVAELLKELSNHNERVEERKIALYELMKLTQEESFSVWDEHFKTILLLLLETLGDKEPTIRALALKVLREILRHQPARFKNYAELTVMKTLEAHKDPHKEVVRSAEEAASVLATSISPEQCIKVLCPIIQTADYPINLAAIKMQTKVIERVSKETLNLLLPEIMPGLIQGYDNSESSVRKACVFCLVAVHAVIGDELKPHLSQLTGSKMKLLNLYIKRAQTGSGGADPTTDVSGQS
Sequence of UniProt Q9Y5P4 (Q9Y5P4 whole entry, looked up): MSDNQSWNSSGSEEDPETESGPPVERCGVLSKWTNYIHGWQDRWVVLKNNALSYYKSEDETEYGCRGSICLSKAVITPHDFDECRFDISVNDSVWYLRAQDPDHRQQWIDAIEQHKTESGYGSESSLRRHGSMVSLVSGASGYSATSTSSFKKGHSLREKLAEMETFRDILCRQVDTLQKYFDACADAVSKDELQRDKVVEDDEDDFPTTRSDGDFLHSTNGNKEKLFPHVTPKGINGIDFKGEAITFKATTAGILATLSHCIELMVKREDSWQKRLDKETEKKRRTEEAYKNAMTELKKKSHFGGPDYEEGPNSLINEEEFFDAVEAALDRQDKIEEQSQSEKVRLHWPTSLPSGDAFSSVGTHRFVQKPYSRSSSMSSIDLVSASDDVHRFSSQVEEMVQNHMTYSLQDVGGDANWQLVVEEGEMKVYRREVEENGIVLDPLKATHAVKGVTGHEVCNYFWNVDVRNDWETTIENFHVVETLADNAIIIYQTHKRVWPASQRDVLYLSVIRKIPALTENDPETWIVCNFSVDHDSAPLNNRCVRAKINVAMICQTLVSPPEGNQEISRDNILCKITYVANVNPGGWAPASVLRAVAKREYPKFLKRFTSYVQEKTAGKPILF
Sequence of UniProt P68400 (P68400 whole entry, looked up): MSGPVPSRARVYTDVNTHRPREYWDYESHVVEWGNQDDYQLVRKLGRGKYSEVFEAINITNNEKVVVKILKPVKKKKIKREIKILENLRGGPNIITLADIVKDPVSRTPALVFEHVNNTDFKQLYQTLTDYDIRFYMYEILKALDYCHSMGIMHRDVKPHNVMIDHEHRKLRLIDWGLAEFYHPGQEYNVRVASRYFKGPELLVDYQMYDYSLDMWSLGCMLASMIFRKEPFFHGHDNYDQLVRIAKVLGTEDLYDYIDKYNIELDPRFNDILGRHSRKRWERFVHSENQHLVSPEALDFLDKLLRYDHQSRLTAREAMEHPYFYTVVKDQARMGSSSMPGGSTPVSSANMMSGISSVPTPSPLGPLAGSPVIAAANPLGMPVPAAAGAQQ
Sequence of UniProt O15182 (O15182 whole entry, looked up): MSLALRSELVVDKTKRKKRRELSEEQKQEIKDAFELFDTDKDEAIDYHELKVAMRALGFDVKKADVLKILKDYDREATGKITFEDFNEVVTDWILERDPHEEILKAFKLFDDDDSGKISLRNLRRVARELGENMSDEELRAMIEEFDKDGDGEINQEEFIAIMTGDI
Sequence of UniProt Q16740 (Q16740 whole entry, looked up): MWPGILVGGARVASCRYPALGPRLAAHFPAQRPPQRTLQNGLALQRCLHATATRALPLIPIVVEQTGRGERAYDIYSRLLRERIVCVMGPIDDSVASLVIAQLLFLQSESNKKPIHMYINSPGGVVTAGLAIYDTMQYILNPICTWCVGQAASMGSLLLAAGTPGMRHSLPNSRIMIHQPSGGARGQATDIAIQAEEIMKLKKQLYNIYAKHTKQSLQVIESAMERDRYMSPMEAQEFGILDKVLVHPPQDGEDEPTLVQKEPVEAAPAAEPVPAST
Sequence of UniProt Q92851 (Q92851 whole entry, looked up): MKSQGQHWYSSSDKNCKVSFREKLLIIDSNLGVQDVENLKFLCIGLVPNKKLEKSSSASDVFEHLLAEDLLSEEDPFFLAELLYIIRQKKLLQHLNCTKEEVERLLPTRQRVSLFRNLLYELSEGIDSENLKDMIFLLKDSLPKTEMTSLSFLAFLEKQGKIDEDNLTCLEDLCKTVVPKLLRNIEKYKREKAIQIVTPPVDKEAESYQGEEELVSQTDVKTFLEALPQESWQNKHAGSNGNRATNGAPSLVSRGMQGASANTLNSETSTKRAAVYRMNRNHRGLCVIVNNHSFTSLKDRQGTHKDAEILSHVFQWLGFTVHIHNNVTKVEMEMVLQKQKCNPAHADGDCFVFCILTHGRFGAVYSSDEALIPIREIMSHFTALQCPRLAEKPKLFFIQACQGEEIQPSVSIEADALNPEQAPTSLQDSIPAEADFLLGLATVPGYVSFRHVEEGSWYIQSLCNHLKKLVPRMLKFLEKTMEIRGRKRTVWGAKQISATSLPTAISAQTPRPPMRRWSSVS
Sequence of UniProt Q99653 (Q99653 whole entry, looked up): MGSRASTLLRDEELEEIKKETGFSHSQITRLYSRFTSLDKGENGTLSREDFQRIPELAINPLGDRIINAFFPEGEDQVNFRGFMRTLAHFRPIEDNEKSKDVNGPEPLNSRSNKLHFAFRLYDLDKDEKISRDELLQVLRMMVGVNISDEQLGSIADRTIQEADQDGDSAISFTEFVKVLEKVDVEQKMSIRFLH

Target | log2 fold change (bafetinib) | log2 fold change [1] | log2 fold change (nilotinib) | log2 fold change [2] | log2 fold change (dasatinib) | log2 fold change [3] | log2 fold change [4] | log2 fold change [5] | log2 fold change (tipifarnib) | log2 fold change (mubritinib) | log2 fold change [6] | log2 fold change [7] | log2 fold change [8] | log2 fold change [9] | log2 fold change (entinostat) | log2 fold change (vorinostat) | log2 fold change (citarinostat) | log2 fold change (silmitasertib) | log2 fold change [10] | log2 fold change [11]
CERT isoform 3 (UniProt Q9Y5P4) | 0.032 | -0.08 | 0.193 | -0.397 (active) | 0.019 | -0.11 | 0.109 | 0.021 | 0.111 | 0.117 | -0.323 (active) | -0.103 | -0.101 | -0.045 | -0.008 | -0.025 | 0.065 | 0.034 | 0 | -0.418 (active)
CETN3 (UniProt O15182) | -0.052 | -0.249 (active) | -0.051 | 0.04 | 0.068 | -0.013 | -0.026 | -0.006 | 0.086 | 0.112 | -0.016 | -0.059 | -0.031 | -0.102 | 0.033 | -0.126 | -0.002 | 0.032 | -0.1 | -0.061
CASP10 isoform 4 (UniProt Q92851) | 0.001 | -0.394 | -0.087 | -0.103 | -0.301 | 0.037 | -0.044 | 0.063 | 0.119 | 0.084 | -0.089 | -0.058 | -0.084 | -0.055 | -0.05 | 0.258 | 0.123 | 0.076 | 0.089 | -0.13
CHAC2 (UniProt Q8WUX2) | -0.052 | -0.003 | 0.078 | -0.153 | 0.012 | 0.012 | -0.004 | -0.006 | -0.037 | 0.045 | 0.022 | -0.019 | -0.008 | -0.028 | -0.017 | -0.016 | -0.232 | 0.022 | -0.03 | 0.419 (active)
CHEK1 (UniProt O14757) | -0.053 | 0.02 | -0.05 | -1.17 (active) | -0.064 | 0.002 | 0.021 | -0.022 | 0.005 | 0.048 | 0.338 (active) | -0.225 | -0.209 | -0.032 | 0.02 | 0.037 | 0.094 | -0.011 | -0.064 | -0.276 (active)
CRLF3 (UniProt Q8IUI8) | -0.032 | -0.045 | -0.043 | -0.117 | -0.145 | 0.011 | 0.025 | 0.024 | -0.018 | 0.032 | 0.016 | -0.233 | -0.165 | -0.105 | 0.025 | -0.023 | 0.047 | 0.104 | -0.003 | -0.057
CLINT1 isoform 3 (UniProt Q14677) | 0.024 | -0.083 | 0.042 | 0.037 | 0.264 (active) | -0.026 | -0.071 | -0.083 | 0.017 | 0.045 | 0.106 | -0.027 | 0.078 | 0.058 | -0.052 | -0.035 | -0.048 | 0.008 | 0.024 | 0.015
CDC37L1 (UniProt Q7L3B6) | -0.215 | 0.027 | -0.026 | -0.167 | -0.088 | 0.022 | 0.018 | 0.121 | 0.034 | 0.172 | -0.061 | -0.074 | 0.018 | 0.033 | -0.011 | -0.017 | -0.064 | 0.07 | -0.022 | -0.102
CHAF1A (UniProt Q13111) | -0.154 | -0.04 | 0.053 | 0.047 | 0.016 | -0.074 | 0.006 | 0.002 | 0.015 | 0.034 | 0.087 | 0.046 | 0.036 | – | -0.141 | 0.121 | 0.005 | -0.019 | -0.167 | -0.439 (active)
CHP1 (UniProt Q99653) | 0 | -0.087 | 0.014 | 0.019 | 0.042 | 0.004 | 0.043 | -0.116 | 0.072 | 0.037 | -0.1 | 0.014 | -0.104 | 0.19 | -0.012 | -0.066 | 0.001 | 0.061 | -0.054 | 0.011
COQ9 (UniProt O75208) | -0.124 | 0.074 | -0.06 | -0.035 | -0.147 | 0.001 | 0.052 | 0.028 | -0.068 | -0.04 | 0.02 | -0.002 | -0.151 | -0.032 | 0.045 | 0.028 | -0.013 | 0.021 | -0.103 | 0.008
CSNK2A1 (UniProt P68400) | -0.02 | -0.073 | 0.032 | 0.019 | -0.03 | -0.055 | -0.019 | 0.035 | 0.03 | -0.019 | -0.062 | 0.014 | 0.007 | 0.05 | -0.015 | 0.046 | -0.013 | – | -0.027 | -0.045
CLPP (UniProt Q16740) | 0.025 | -0.045 | 0.022 | 0.005 | 0.063 | -0.016 | 0.115 | 0.02 | 0.003 | 0.004 | 0.044 | -0.027 | 0.027 | -0.008 | 0.029 | -0.05 | 0.027 | 0.007 | 0.096 | -0.031
CSNK1D (UniProt P48730) | 0.1 | 0.064 | -0.025 | 0.073 | 0.119 | 0.241 | -0.083 | -0.042 | 0.051 | -0.148 | -0.043 | 0.185 | 0.106 | -0.02 | -0.062 | 0 | -0.025 | 0.054 | 0.107 | 0.173
CIT isoform 4 (UniProt O14578) | -0.01 | 0.07 | -0.049 | -0.065 | -0.064 | -0.03 | 0.006 | -0.075 | -0.009 | 0.031 | -0.072 | -0.101 | -0.108 | 0 | 0.025 | 0.041 | -0.222 | 0.049 | 0.049 | 0.293
CLASP2 isoform 3 (UniProt O75122) | 0.016 | 0.058 | -0.067 | -0.279 (active) | -0.175 | -0.188 | 0.013 | 0.012 | -0.089 | 0.022 | 0.018 | -0.018 | -0.147 | -0.036 | 0.02 | 0.069 | 0.09 | -0.033 | -0.153 | -0.055
